In all, about 340,000 compounds went through this assay and about 2,100 (0.62%) were called active.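 The calls were made as follows: active = first-screen hits whose inhibition reached a set limit at any dose in the follow-up dose series; inconclusive = inhibition above the set first-screen limit but never retested; inactive = the rest.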 Not all results are given here. Results with a measured potency or affinity are listed apart. Square brackets hold non-standard residues; d marks the D form. Peptide text beside a SMILES is read from it. * marks the point of attachment. ξ: configuration not given here. Cbz = O=C(OCc1ccccc1)*; ξP = O=C(O)C1CCCN1

For this assay, the target named is Rac GTPase-activating protein 1 (Homo sapiens) (UniProt Q9H0H5). Description: MgcRacGAP GTPase-activating activity inhibitors, confirmation, biochemical, ADP Hunter fluorescence, primary and confirmatory (AID 624330).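 Also: fluorescence reports GDP produced by GAP-driven GTP hydrolysis.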 The conditions noted are these: MgcRacGAP-stimulated Rac1 GTP hydrolysis, at 30 µM, hits give high values, GST-tagged Rac1 F28L mutant substrate.
Rac GTPase-activating protein 1 (Homo sapiens), sequence (Q9H0H5 whole entry, looked up): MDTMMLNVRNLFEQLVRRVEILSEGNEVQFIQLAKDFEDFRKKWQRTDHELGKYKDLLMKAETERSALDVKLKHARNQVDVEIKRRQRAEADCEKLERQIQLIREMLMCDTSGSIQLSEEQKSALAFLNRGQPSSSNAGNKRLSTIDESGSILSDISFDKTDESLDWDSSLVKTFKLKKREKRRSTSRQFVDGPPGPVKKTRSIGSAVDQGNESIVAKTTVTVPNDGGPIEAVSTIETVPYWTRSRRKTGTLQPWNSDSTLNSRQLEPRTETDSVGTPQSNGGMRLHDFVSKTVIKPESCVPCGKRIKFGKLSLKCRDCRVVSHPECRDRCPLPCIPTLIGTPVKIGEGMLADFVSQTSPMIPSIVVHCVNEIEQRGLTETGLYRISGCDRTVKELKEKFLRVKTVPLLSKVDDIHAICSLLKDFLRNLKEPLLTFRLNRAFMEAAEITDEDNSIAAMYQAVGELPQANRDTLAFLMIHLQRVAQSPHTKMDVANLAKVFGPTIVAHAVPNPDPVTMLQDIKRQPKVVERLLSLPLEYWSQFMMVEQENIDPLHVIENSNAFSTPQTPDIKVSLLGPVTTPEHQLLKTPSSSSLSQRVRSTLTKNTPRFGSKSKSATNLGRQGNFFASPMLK
As to `Cc1ccc(OCCNC(=O)c2ccc(C)cc2)cc1`, the inhibition is -0.09% (inactive).

With `CCN1C(=O)C(NC(C)=O)c2cc(Br)ccc21` (stereo not drawn), the inhibition was 1.35% (inactive).

In the case of `CCOc1ccc(NC(=O)CN(C)C(=O)Cc2n[nH]c(=O)c3ccccc23)cc1OCC`, the inhibition was 3.38% (inactive).

In the case of `COc1ccccc1CN(C)C(=O)c1cccc(S(=O)(=O)N2CCCC2)c1`, the inhibition is 5.67% (inactive).

In the case of `Cc1cccc(C)c1Nc1n[nH]c(=S)s1`, the inhibition is 13.1% (inactive).

As to `Cc1cc(C)c(Nc2n[nH]c(=S)s2)cc1C`, the inhibition was 29.6% (inactive).

For `COc1ccccc1N1C(=O)S/C(=C\c2cc(C)n(C)c2C)C1=O`, the inhibition was -0.75% (inactive).

Consider `N#Cc1ccc[n+](CC(=O)c2ccc(NC(=O)c3ccccc3)cc2)c1`, for which the inhibition was 3.28% (inactive).

On to `c1cc2c3c(cccc3c1)NC1(CCC3(CC1)Nc1cccc4cccc(c14)N3)N2`, for which the inhibition was 29.5% (inactive).

On to `c1cc2c3c(cccc3c1)NC1(CCCC1)N2`, for which the inhibition was -1.27% (inactive).

On to `COc1cc(OC)cc(N(C(=O)c2ccco2)C(C(=O)NC2CCCC2)c2ccc(N3CCOCC3)cc2)c1` (stereo not drawn), for which the inhibition is 3.31% (inactive).

On to `O=C(NC1CCCC1)C(c1ccncc1)N(C(=O)Cc1cccs1)c1ccc(F)cc1` (stereo not drawn), for which the inhibition is -2.61% (inactive).

As to `ON=C1c2ccccc2-c2ccc(F)cc21`, the inhibition was -0.77% (inactive).

For the molecule `Nc1ccc2c(c1)C(=NO)c1ccccc1-2`, the inhibition was 14.6% (inactive).

With `ON=C1c2ccccc2-c2ccc(Br)cc21`, the inhibition was 0.43% (inactive).

Turning to `ON=C1c2ccccc2-c2ccccc21`, the inhibition was 4.05% (inactive).

As for `COCCCNc1nc2nonc2nc1NCCSC`, the inhibition was -2.05% (inactive).

In the case of `Cc1cc(SCc2ccc(Cl)c(Cl)c2)nc(=O)[nH]1`, the inhibition was 13.6% (inactive).

Turning to `CC(C)(C)C(=O)Nc1ccc(C(=O)N/N=C/C2CC3C=CC2C3)cc1` (stereo not drawn), the inhibition was 8.37% (inactive).

On to `COC(=O)CNC(=O)C1CCCN1C(=O)CNC(=O)OCc1ccccc1` (stereo not drawn) (Cbz-Gly-[ξP]-Gly-OMe), for which the inhibition is 7.71% (inactive).

On to `CC(C)C(C)NC(=O)CN1C(=O)NC2(CCc3ccccc3C2)C1=O` (stereo not drawn), for which the inhibition was 2.87% (inactive).

With `CCC(=O)c1ccc(OCc2ccc(C(=O)c3ccccc3)cc2)cc1`, the inhibition was 6.28% (inactive).

Regarding `COc1cccc(NC(=O)c2sc3nc4n(c(=O)c3c2C)CCC4)c1`, the inhibition was -4.45% (inactive).

Take `O=C(CCC1CCCC1)Nc1cccn(Cc2ccccc2Br)c1=O`: the inhibition was 2.13% (inactive).

Take `CCOC(=O)c1sc(=S)n(Cc2ccccc2)c1C`: the inhibition was 8.11% (inactive).

For the molecule `CCOC(=O)c1cc(C)n(Cc2ccccc2)c1C`, the inhibition is -2.73% (inactive).

Regarding `Cc1noc(C)c1COc1ccccc1C(=O)NNC(=O)c1ccccc1`, the inhibition was 11.8% (inactive).

Regarding `N#C/C(=N\Nc1cccc(F)c1)C(=N)N1CCCCCC1`, the inhibition was 15.4% (inactive).

With `Cc1ccc(/C=N/N2C(=O)c3ccccc3NC2c2ccc(C)cc2)cc1` (stereo not drawn), the inhibition is 7.64% (inactive).

As to `O=C1c2ccccc2NC(c2ccccc2)N1/N=C/c1ccccc1` (stereo not drawn), the inhibition is 12.7% (inactive).

Turning to `COc1ccc(Cn2nnnc2C(c2ccccn2)N2CCN(c3cc(Cl)ccc3C)CC2)cc1` (stereo not drawn), the inhibition is 3.5% (inactive).

Take `CCOC(=O)c1[nH]c2ccccc2c1N=CN(C)C`: the inhibition is 27.9% (inactive).

On to `CCCCNC(=O)Nc1c(C(=O)OCC)[nH]c2ccccc12`, for which the inhibition was 5.71% (inactive).

Consider `CCOC(=O)c1[nH]c2ccccc2c1NC(=O)C(C)(C)C`, for which the inhibition was 5.02% (inactive).

For `CCOC(=O)c1[nH]c2ccccc2c1N=CN(CC)CC`, the inhibition was 14.9% (inactive).

With `CCOC(=O)c1[nH]c2ccccc2c1NC(=O)COC`, the inhibition was 4.84% (inactive).

In the case of `CCOC(=O)c1[nH]c(C)c(C(=O)Nc2ccccc2C)c1C`, the inhibition is 6.7% (inactive).

`CCCC(=O)Nc1c(C(=O)OCC)[nH]c2ccccc12`: the inhibition is 4.51% (inactive).

`Cc1cccc(NC(=O)COC(=O)c2n[nH]c3ccccc23)c1C`: the inhibition is 4.6% (inactive).

Regarding `O=C(CCCn1c(=O)c2sccc2n(CC(=O)OCc2ccccc2)c1=O)NCc1ccco1`, the inhibition is 6.92% (inactive).

As to `O=C(NCc1nnc2c(C(F)(F)F)cc(Cl)cn12)c1cccnc1`, the inhibition is 9.23% (inactive).

As to `CC(OC(=O)Cc1ccsc1)C(=O)Nc1ccc(C(N)=O)cc1` (stereo not drawn), the inhibition is 2.18% (inactive).

`O=C(NC(=S)N(Cc1ccccc1)c1ccccn1)C1CCCCC1`: the inhibition is 7.13% (inactive).

With `COc1ccccc1NC(=O)NCc1ccccc1F`, the inhibition was 5.13% (inactive).

Take `O=C(c1ccccc1)N1CCCC(C(=O)N2CCCCCC2)C1` (stereo not drawn): the inhibition was -4.85% (inactive).

Turning to `CCCn1ccc2c(OCC(=O)Nc3ccc(NC(C)=O)cc3)cccc2c1=O`, the inhibition is -3.32% (inactive).

As to `O=C(c1cc(Cl)ccc1OCc1ccccc1)N1CCOCC1`, the inhibition was 6.74% (inactive).

Take `CC(Oc1ccccc1)C(=O)NNC(=O)c1ccccn1` (stereo not drawn): the inhibition was 3.78% (inactive).

With `COc1ccc([C@H]2CC(=O)C=C(c3ccccc3-c3ccccc3)C2)cc1`, the inhibition is 0.94% (inactive).

On to `CCCC/C(O)=C1\C(=O)CC(C)(C)CC1=Nc1ccc(OC)cc1`, for which the inhibition is 3.47% (inactive).

Regarding `O=C(Nc1ccc(F)cc1)Nc1nnc(Cc2ccccc2)s1`, the inhibition is 2.79% (inactive).

In the case of `CCOc1cc(/C=N/NC(=O)COc2nc(C)cc(COC)c2C#N)ccc1O`, the inhibition was 16.6% (inactive).

With `COc1ccc(/C=N/NC(=O)CCc2n[nH]c(=O)[nH]c2=O)cc1OC`, the inhibition was 4.75% (inactive).

`COc1cc(/C=N/NC(=O)C(C)Nc2n[nH]c(=O)[nH]c2=O)cc(OC)c1O` (stereo not drawn): the inhibition is 11.1% (inactive).

For `COc1cc(/C=N/NC(=O)c2cc(-c3ccccc3)nc3ccccc23)ccc1O`, the inhibition is 21.3% (inactive).

Regarding `COc1ccc(C=NNC(=O)CCCC(=O)NN=Cc2ccc(OC)c(OC)c2)cc1OC`, the inhibition was 2.12% (inactive).

Turning to `COc1cc(/C=N/NC(=O)CCc2c(C)n[nH]c2C)ccc1O`, the inhibition was 3.71% (inactive).

With `COc1ccc(/C=N/NC(=O)CNc2n[nH]c(=O)[nH]c2=O)cc1OC`, the inhibition is 10.5% (inactive).

In the case of `COc1cc(/C=N/NC(=O)CSc2cc(C)c(Br)cc2C)ccc1O`, the inhibition is 15.9% (inactive).

Consider `CC(=O)c1ccc2ccccc2c1OC(=O)c1ccncc1`, for which the inhibition is 6.45% (inactive).

As for `CSc1sc(-c2ccnc(SCC(=O)C(C)(C)C)n2)c2c1C(=O)CC(C)(C)C2`, the inhibition is 13.4% (inactive).

With `CCn1c(SCC(=O)Nc2ccc(F)cc2)nc2ccccc2c1=O`, the inhibition is 0.4% (inactive).

Regarding `Cc1ccc(C(=O)N2CCC(C(=O)NCc3ccco3)CC2)cc1`, the inhibition is 5.06% (inactive).

As a reminder, the inhibition is the change of the read-out against control, counted positive when it falls.
